Experimental data taken from ChEMBL document CHEMBL3988442, “University of Dundee, Small-Polar-MMV Screening Library” (2021).

biological target: AMP-activated protein kinase, AMPK (Homo sapiens) (UniProt P54646+O43741+P54619+Q9UGJ0+Q9Y478+Q13131+Q9UGI9); assay: AMP-dependent Kinase enzyme assay. An in vitro enzyme assay that detects ADP turnover that is directly proportional to AMPK activity. This uses naive AMPK that is activated during the assay with MK-8722; type: functional; design: scale not given: direction of the effect not stated beside the values; settings: 30 µM

SMILES	Percent Effect [%]
Cc1nc(CNC(=O)Nc2c(C)n[nH]c2C)cs1	-7.09
c1c[nH]c(-c2cn(CCSc3cnn[nH]3)nn2)n1	-8.05
OC[C@@H]1CCCN1Cc1cn(C2CCN(C3CCCC3)CC2)nn1	-1.95
CCc1ccc2nc(-c3cnn(C)c3)cc(C(=O)N3CCCC3)c2c1	7.23
N#Cc1cc(S(N)(=O)=O)ccc1N1CCc2c(Cl)cccc2C1	17.4
CCc1nc(CSc2nnc(N)n2C2CC2)no1	7.62
CC(C)Cn1nc(-c2ccc(C(=O)O)cc2)cc1-c1ccc(F)cc1	22.7
CC(C)Cc1cc(CNC(=O)c2ccccc2C2CCNC2)no1 (stereo not given)	3.3
O=C(NCC[S+]([O-])Cc1ccccc1)c1ccc2[nH]c(=O)[nH]c2c1 (stereo not given)	13.6
NC(=O)CN(Cc1ncc(-c2ccc(F)cc2)o1)C1CCCC1	-3.13
CC(C)CNC(=O)Nc1cccc(OCC#N)c1	2
CC1(C)Cc2nc(C(C)(C)C)ncc2C(NC(=O)Cc2nnn[nH]2)C1 (stereo not given)	-20.8
O=C(CC1=CSC2=NCCN12)N1CCCC(CCc2cccc(F)c2)C1 (stereo not given)	13.4
O=C(CCCN1CCCCC1)NC(C(=O)O)c1cccc(F)c1 (stereo not given)	14.7
CN(CC(=O)NCC(F)(F)F)Cc1cccc2c1OCCO2	3.65
CNC(=O)C1(C)CN(S(=O)(=O)c2cccc(OC)c2)CCO1 (stereo not given)	4.63
CC(C)N1CC(c2ccnc(Nc3nccs3)n2)C1	13.4
O=C(NCC(F)(F)F)c1ccc(-n2cccn2)nn1	0.877
Cc1ccccc1CNC(=O)CNc1ccc(OC2CCOC2)cc1 (stereo not given)	10.2
C/C(Cl)=C/CNC(=O)[C@H]1CC[C@]2(CC1)CN(C)C(=O)c1ccccc1O2	7.27

SMILES	Percent Effect [%]
O=C(NCCn1ccnc1-c1cc2n(n1)CCNC2)c1ccncc1	1.13
c1ccn2c(C3CCCN3Cc3nc(C4CC4)no3)nnc2c1 (stereo not given)	2.28
CNC(=O)N1CCOCC1c1c(C)nn(C)c1C (stereo not given)	-2.45
CC(C)c1nnc(CN2CCc3ccc(S(N)(=O)=O)cc32)o1	-0.483
CN1CCC(N(CCc2ccccc2)C(=O)COCC2CCCO2)CC1 (stereo not given)	-4.31
CSCCC(NC(N)=O)C(=O)NCc1cnn(-c2ccccc2)c1 (stereo not given)	-5.05
CCOC(=O)C1(NC(=O)CCNc2cc(C)ccc2OC)CCCCC1	6.8
c1ccc(Cc2noc(-c3ccc(NCC4CCCOC4)nc3)n2)cc1 (stereo not given)	6.64
CC(C)Cc1cc(C(=O)N2CCC(Cc3cnn(C)c3)C2)cc(O)n1 (stereo not given)	-2.83
COC(=O)C(NC(=O)c1ccc(C)cc1C)c1cccnc1 (stereo not given)	2.32
CSCCC(NC(=O)c1ccco1)C(=O)N(C)Cc1ccsc1 (stereo not given)	-5.54
CCCn1cc(-c2cc(C(=O)N(C)C)c3ccc(C)cc3n2)cn1	11.6
CCc1c(C)nn2c(O)cc(C3CCN(C(=O)c4ccn(C)n4)C3)nc12 (stereo not given)	-4.46
Cc1noc(C)c1CCCNC(=O)Nc1ccc2c(c1)CC(=O)N2	33.6
Cc1ccc2c(C(=O)N(C)C)cc(-c3cnn(CCO)c3)nc2c1C	7.33
O=C1NCCN(Cc2ccccc2)C1CC(=O)N1CCc2n[nH]cc2C1 (stereo not given)	-20.4
CCN(CCOC)C(=O)c1cc(COc2ccc3c(c2)CCCC3)on1	0.118
CCN(Cc1ccoc1)C(=O)Nc1ccccc1CN(C)C(C)=O	2.94
Cc1nn(C(C)C)c(C)c1CN1CCN(C2CCCCC2)C(=O)C1	8.49
CSc1ccc(NC(=O)Cn2cc(N)cn2)cc1	-79.3
